# Experimental data reported in the supplement of paper PMC7556523.
# A number with no mark means an inactive call.
# Experiments:
# [1] = tested on: Sporothrix brasiliensis CBS 133006; assay: growth inhibition relative to untreated control; higher = more growth inhibition (more antifungal activity), active = 80 or more; extreme values may be limits of the assay; conditions: 1 µM; 48 h
# Summary of the method: (§1)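 Before testing, the reference isolates were kept in brain heart infusion broth with 2% glucose at 36°C for 7 days to give yeast-form cells. These cells, at 1 x 10^5 CFU/ml, received library compounds at a final 1 μM and were held 48 h at 35°C in 5% CO2. Growth was checked by eye under an inverted light microscope and quantified spectrophotometrically in quadruplicate, and the value is percent growth inhibition versus untreated cells.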
# [2] = tested on: Sporothrix schenckii ATCC 32286; assay: as above; conditions: 1 µM; 48 h
# Summary of the method: as §1
Structure (SMILES),growth inhibition [1],growth inhibition [2]
CN1CCCN(C(c2ccccc2)c2ccc(Cl)cc2)CC1 (stereo not drawn),6%,6.5%
O=C(NC1CC1)c1ccc(N2CCOc3ccc(Cl)cc32)s1,7%,11.8%
O=C(Nc1nnc(-c2ccc(Cl)cc2)o1)c1cccc(C(F)(F)F)c1,100% (active),85.5% (active)
C[C@]1(COc2ccc(N3CCC(Oc4ccc(OC(F)(F)F)cc4)CC3)cc2)Cn2cc([N+](=O)[O-])nc2O1,7.25%,4.5%
c1cncc(NCc2ccc(-c3cc4ccncc4cc3OC3CCNCC3)s2)c1,20.8%,3%
O=C(Nc1ccc2c(c1)B(O)OC2)c1ccccc1C(F)(F)F,13.5%,20.5%
CC(C)(C)c1cnc(NC(=O)c2ccccc2O)s1,8%,0%
O=C(Nc1cccc(-c2ccc(NCCCN3CCCC3)nc2)c1)c1ccccc1,14.8%,6%
CC(=O)NC[C@H]1CN(c2ccc(N3CCSCC3)c(F)c2)C(=O)O1,5.5%,0%
Cc1ccccc1C(=O)N1N=C(Nc2ccccc2)SC1(C)C,10.5%,16%
COc1cccc(-n2nnnc2S(C)(=O)=O)c1,0%,22.8%
CCc1ccc(C(NCc2nc(N)nc(N(C)C)n2)C(C)C)cc1 (stereo not drawn),0%,8.75%
Clc1cccc(CO[C@H]2CCc3ccccc3[C@@H]2n2ccnn2)c1,15.8%,3%
CCOC(=O)NC(=O)c1ccsc1NC(=O)c1nc2ccccc2s1,32.8%,2.25%
